# Hit rate of the full screen: of about 68,000 compounds, about 2,700 (4%) showed an effect of 50% or more. This excerpt belongs to a sample that is enriched for strong results.
# System: Plasmodium berghei
# Assay: Screen against P. berghei liver stage (PbLuc), transformed with Luciferase, at 2uM
# Assay type: functional, HepG2
# Conditions: tested at 2 uM
row,SMILES,INHIBITION [%]
1,COCCN1CCC(C(=O)N(C)CCOc2ccc(C)cc2Cl)C1 (configuration not stated),-23.16
2,CC1=Nc2c(c(=O)[nH]n2C(C)C)C(c2ccccc2)S1 (configuration not stated),18.37
3,CN(Cc1noc(C2CC2)n1)C1CCN(Cc2nnc(C3CC3)o2)C1 (configuration not stated),51.19
4,CNC(=O)CC1CC2(CCN(c3ncccn3)CC2)c2ccccc21 (configuration not stated),2.87
5,CC(CO)(NCc1noc(Cc2ccccc2)n1)C1CCCCC1 (configuration not stated),-69.13
6,O=c1c(NCCNCCO)c(N2CCN(c3ccccc3)CC2)c1=O,-11.72
7,Cc1nccn1C1CCCN(C(=O)c2cc3ccccc3[nH]2)C1 (configuration not stated),-43.41
8,O=C(c1cnc(-c2cccs2)s1)N1CCCN2CCCC2C1 (configuration not stated),-38.96
9,CC(=O)N1CCN(C(=O)c2ccc3ccn(C)c3c2)CC1,-58.53
10,CCOCCN1CCN(Cc2cccc(C(=O)N(C)C)c2)CC1C (configuration not stated),30.29
11,Cc1cnn(C2CCCN(C(=O)c3ccccc3-n3cnnn3)C2)c1 (configuration not stated),-31.16
12,COc1nn(C)c2c1CCCN(S(=O)(=O)c1cccc(C)c1)C2,23.43
13,COc1cc(O)ccc1CN1CCN(C2CCc3ccccc3C2)CC1 (configuration not stated),31.9
14,CCN1CC(COC(=O)c2cc(C)nn2CC)CC1=O (configuration not stated),3.46
15,CCn1cc(C(=O)NCC(OC)c2cccc(Cl)c2)cn1 (configuration not stated),55.73
16,Cc1nn(C)cc1CN1CCC(c2ncc(Cl)cc2S(C)(=O)=O)CC1,20.51
17,CC1CCN(CCNCc2cc(-c3ccccc3)cn3nnnc23)CC1,26.56
18,Cc1ccc(CN2CC[C@@H]3[C@@H]2CCN3C(=O)Cc2cccs2)o1,-45.36
19,c1cnc(N2CCN(CCn3ccnc3-c3ccncc3)CC2)nc1,36.79
20,Cn1cccc1CN(C(=O)CC(CC(=O)O)c1cccs1)C1CC1 (configuration not stated),81.52
21,Cc1csc(C(=O)N2CCC3(CC(N(C)c4ccncn4)C3)C2)c1 (configuration not stated),-18.68
22,CCOc1cccnc1C(=O)N1CC=C(c2ccc(O)cc2)CC1,7.46

row,SMILES,INHIBITION [%]
1,N#CC1(NC(=O)COC(=O)Cn2cccn2)CCCC1,-40.04
2,COCCC1(CNC(=O)NCC2CCC2)CCC1,29.43
3,COc1ccc(CN(Cc2cc(C)no2)C2CC2)cc1,-16.88
4,CC(=O)NC1CCN(c2ncnc3c2c(C)nn3C)C1 (configuration not stated),32.56
5,O=C(c1cnc(OCC(F)(F)F)c(Cl)c1)N1CCc2ccc(O)cc2C1,64.2
6,CCCN1CCCC1Cn1nc(C)cc1C (configuration not stated),60.23
7,CCc1cnc(N2CC[C@H]3[C@@H]2CCC(=O)N3CC2CCOCC2)nc1,8.37
8,O=C(N[C@@H]1CC[C@@H](N2CCCC2)[C@@H]1O)c1cc2ccccc2[nH]1,51.88
9,CC(C)c1nn(C)c(N(C)C)c1CNCC(O)c1ccccc1F (configuration not stated),78.51
10,CCOCCN1CCN(CC(=O)N2CCC2)CC1CC (configuration not stated),53.98
11,CC(=O)Nc1ccc(CNc2ccn(Cc3ccccc3)n2)cc1,35.56
12,O=C(NCCc1ccccc1)c1cn(CCNCc2cccnc2)nn1,53.12
13,CC1CCCN(c2ccccc2OCC(=O)NC2CCOCC2)C1 (configuration not stated),19.59
14,Cn1c(=O)c2c(n3ncnc13)NC(=O)CC2c1ccc(F)cc1 (configuration not stated),53.55
15,CNC(=O)Cc1ccc(NC(=O)NCc2ncc(C)s2)cc1,38.67
16,Cc1ccc(CN2CCN(c3ncccc3C(N)=O)CC2CCO)cc1 (configuration not stated),3.92
17,CN1C[C@@H](N)C[C@H]1C(=O)N1CCC(Cc2ccc(F)cc2)CC1,29.87
18,CC(C)(Cn1cnc(-c2ccccc2)c1-c1ccco1)N1CCOCC1,-9.41
19,CSCC(CCO)NC(=O)Nc1ccc(Br)cc1 (configuration not stated),-39.48
20,Cc1nc[nH]c1CN(Cc1ccccc1)C1CC(C)(C)NC(C)(C)C1,50.68
21,COC(=O)C1CCN(C(=O)Cn2nc(C)nc2-c2ccccc2)CC1,50.32
22,CN(C)CCOCc1nnc2n1CCN(Cc1ccsc1)C2,20.2

row,SMILES,INHIBITION [%]
1,Cc1n[nH]c2c1C(c1cnn(C)c1)SCC(=O)N2 (configuration not stated),73.96
2,O=C(c1nc2sccn2c1-c1ncc[nH]1)N1CCCCC1,-1.65
3,c1csc(CN2CC(c3nc(-c4cnccn4)no3)C2)c1,26.54
4,CN1CCC2(CC1)CN(C(=O)c1ccncc1)Cc1ccccc12,56.25
5,O=C(c1cccc2c1OCCO2)N1CCCCC1Cn1cccn1 (configuration not stated),-46.81
6,Oc1cc(CN2CCCCC2c2cccnc2)nc2c(F)cccc12 (configuration not stated),57.75
7,COCC1CC2(CCN(C(=O)c3ccccc3C)CC2)CN1C(C)C (configuration not stated),24.86
8,Cc1cc(-c2ccc(=O)n(C3CCN(S(=O)(=O)N(C)C)CC3)n2)c(C)o1,-34.37
9,O=C(N[C@@H]1CCN(c2nc3ccccc3o2)C[C@H]1O)c1cnccn1,26.3
10,NS(=O)(=O)N1CCc2ccc(NC(=O)CC(F)(F)F)cc21,6.91
11,O=C1NCCCCC1NC(=O)N1CCCc2cc(F)ccc21 (configuration not stated),-30.43
12,COc1ccc(CC(=O)N2CCCCC2Cn2cccn2)cc1OC (configuration not stated),-40.17
13,Cc1ccc(CN2CCC3(CCCN3S(C)(=O)=O)CC2)s1,-26.46
14,Cn1nccc1C1CCN(CC(=O)NCC2CC2)CC1,7.71
15,O=C(NCCO)C1(Cc2ccccc2-c2ccncc2)CCOCC1,26.14
16,Cc1nn(C)c(N(C)C)c1CNC(C)COc1cccc(F)c1 (configuration not stated),34.83
17,CN(C)C(=O)[C@H]1CCS(=O)(=O)[C@@H]2CN(c3ncc(F)cn3)C[C@H]12,32.26
18,CC(=O)NCCCSC1CCCN(c2ccccc2Cl)C1=O (configuration not stated),-1.89
19,Cn1cnnc1SC1CCc2ccccc2NC1=O (configuration not stated),21.31
20,Cc1ncsc1C(=O)NC1CCN(Cc2ccc(C(N)=O)cc2)CC1,-2.82
21,OC1(CNc2ccc(F)cc2)CCNCC1,8.5
22,CS(=O)(=O)NCCCN1CCCC1c1cccc(Br)c1 (configuration not stated),-8.52

row,SMILES,INHIBITION [%]
1,COc1ccc(-c2csc3c2c(N)nc(=O)n3CC(N)=O)cc1,23.16
2,CC(C(=O)N1CCn2cncc2C1)N1C[C@@H](C)O[C@@H](C)C1 (some centres not stated),-28.11
3,CNC(=O)c1cc(C)nc(C2(C)CCCN2c2cc(C)ncn2)n1 (configuration not stated),-4.78
4,CCN1CCC(CC(=O)NCc2nc(C)cc(C)n2)CC1,-28.09
5,Cn1nc(-c2ccccc2)cc1[C@H]1CN2CC[C@H]1C[C@@H]2CNS(C)(=O)=O,62.25
6,CC(c1nc(C2CC2)no1)N1CCN(Cc2nnc(C3CC3)o2)CC1 (configuration not stated),49.01
7,Cc1cc(C)c(CNC(=O)CC2CCCO2)c(=O)[nH]1 (configuration not stated),-36.34
8,CN(CCCc1cnn(C)c1)Cc1cc2n(n1)CCNC2,19.66
9,CNC(=O)c1cc(C)n(-c2cccc(OC)c2)c1C,31.7
10,CCCn1cnnc1CN(C)C(=O)C1CCC(=O)N(C2CCCC2)C1 (configuration not stated),31.35
11,Cc1occc1C(=O)N1Cc2nccn2CC(CN2CCOCC2)C1 (configuration not stated),25.86
12,Cc1cnn(C2CCCN(C(=O)CCCNc3ncccn3)C2)c1 (configuration not stated),-34.45
13,CS(=O)(=O)NCc1ccc(NC(=O)CC2=CCCCC2)cc1,35.9
14,CC1(C)CN(CCC(=O)NCc2cccc(Cl)c2)CC[C@]1(C)O,-70.63
15,Clc1cccc(C2CCN(c3ncnc4c3CCNC4)C2)c1 (configuration not stated),36.79
16,Cn1cc(C(=O)N2CCCN(C3Cc4ccccc4C3)CC2)cn1,55.66
17,Cc1cc(-c2cnc(C)nc2CN(C)C(=O)c2cc(C3CC3)on2)on1,51.57
18,CCc1sc(-c2nnc(CNCCn3cc(C)cn3)o2)cc1C,53.03
19,CCOCCCNC(=O)C1(C)CCC(=O)N1c1ccccc1F (configuration not stated),19.99
20,Clc1ccc(C2(CNC3=NCCN3)CCCC2)cc1,6.85
21,CCN1CCCc2cc(CN3CCc4c(nc(C)[nH]c4=O)C3)ccc21,-9.49
22,CCN(Cc1noc(C)n1)C(=O)C(c1ccc(C)cc1)N(C)C (configuration not stated),-0.28

row,SMILES,INHIBITION [%]
1,CN1CCN(CC2(O)CCN(C(=O)CCc3ccccc3F)C2)CC1 (configuration not stated),-20.27
2,Cc1cc(C)n(C2CCCN(C(=O)c3cc(C(N)=O)cs3)C2)n1 (configuration not stated),20.93
3,Cc1nc(CNC(=O)CCN2CCN(c3ccccc3)CC2)oc1C,-0.39
4,COc1ccc(OC)c(CN2CCN(Cc3cscn3)CC2)c1,1.3
5,CCN(CC)CCSc1ncnc2[nH]ncc12,-57.02
6,CCn1cnnc1CNC(=O)N1CCCC1,33.82
7,Cc1cc(C)nc(N2CCC(CNC(=O)c3cnccn3)CC2)n1,95.75
8,c1ccc(C2CCCN2Cc2nnnn2C2CC2)cc1 (configuration not stated),7.74
9,CS(=O)(=O)N[C@@H]1CCN(Cc2nccs2)[C@H]1Cc1ccncc1,-11.68
10,O=c1[nH]nc2nc(N3CCOCC3)ccn12,-60.22
11,OCCC[C@@H]1CN(c2ncc(Cl)cc2Cl)CC[C@@H]1N1CCOCC1,-69.21
12,CCCNC(=O)NCc1cccnc1OC,56.12
13,CCCNC(=O)NC(=O)CN1C=Nc2ccccc2S1(=O)=O,-35.65
14,COCCS(=O)(=O)NCC(C)c1cccc(C)c1 (configuration not stated),72.49
15,Cc1cc(C)n(CCN2CCC(N(C)Cc3noc(C4CC4)n3)C2)n1 (configuration not stated),12.66
16,COCCNc1ncc(-c2cc(C)no2)c(-c2ccco2)n1,-29.24
17,Cc1noc(C)c1-c1cncc(C2CCCN2Cc2c[nH]cn2)n1 (configuration not stated),28.23
18,CCc1nccn1-c1cncc(C2CCCN2)n1 (configuration not stated),-21.99
19,CCc1noc(C(C)N(C)CC(=O)Nc2ccc(Br)cc2C)n1 (configuration not stated),53.57
